A selection: hits, their analogues and other compounds. The true share with any hit is near 22%.
Measles CPE: protection of cells from measles virus | Measles virus-infected cells, CPE protection, absorbance | 140,000 tested, 1.5% active | protection (pct of control), % at 4 µM; in the data active = protection mostly above about 24%, no sharp cut-off; inactive = mostly below about 26%
CYP2C19 inhib: inhibitors of human CYP2C19; P33261; CYP2C19 Supersomes, luciferin-H EGE luminescence, 30 min; inhibition, % at 5 µM; 96,000 tested, 21% active; AID 778;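 active = CYP2C19 inhibition above a set limit at 5 µM in the primary screen, cut at about 50% in these data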
Target sequence (P33261 whole entry, looked up): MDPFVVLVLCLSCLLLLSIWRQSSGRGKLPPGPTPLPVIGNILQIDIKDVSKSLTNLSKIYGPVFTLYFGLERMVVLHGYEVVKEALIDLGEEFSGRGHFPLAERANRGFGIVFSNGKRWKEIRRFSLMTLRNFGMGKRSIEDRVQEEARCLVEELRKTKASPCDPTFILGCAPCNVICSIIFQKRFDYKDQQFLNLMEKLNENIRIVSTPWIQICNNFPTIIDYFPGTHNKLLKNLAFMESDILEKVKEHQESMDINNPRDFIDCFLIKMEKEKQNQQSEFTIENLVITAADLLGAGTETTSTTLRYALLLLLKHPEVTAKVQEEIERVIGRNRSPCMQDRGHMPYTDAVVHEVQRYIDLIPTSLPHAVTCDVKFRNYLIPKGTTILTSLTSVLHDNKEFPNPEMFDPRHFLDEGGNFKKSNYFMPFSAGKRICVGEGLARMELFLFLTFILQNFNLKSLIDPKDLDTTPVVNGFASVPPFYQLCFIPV
CYP2C19 activ: increases human CYP2C19 enzyme activity; P33261; 96,000 tested, under 10 active; recombinant CYP2C19, luciferin-H EGE luminescence; active compounds read high; 0 = fully inhibited enzyme, 1 = untreated enzyme; activation factor at 5 µM;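 active = activation factor of at least 2 at 5 µM in the primary screen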
CYP2C9 act: increases human cytochrome P450 2C9 activity; P11712; recombinant CYP2C9, luciferin-H conversion, luminescence; active compounds read high; factor 1 = untreated enzyme, 0 = blocked; activation factor at 5 µM; 96,000 tested, 1.4% active; AID 1024;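 active = activation factor of 2 or more for CYP2C9 at a 5 µM dose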
CYP2C9 inh: human CYP2C9 inhibition; P11712; inhibition, % at 5 µM; 96,000 tested, 20% active; CYP2C9 Supersomes, luciferin-H conversion, luminescence;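 active = blocking of liver enzyme CYP2C9 beyond about 50% at 5 µM, limit read from the data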
Hits are given with their value; n = inactive; x = no result given.

SMILES	Measles CPE	CYP2C19 inhib	CYP2C19 activ	CYP2C9 act	CYP2C9 inh
COc1cccc(/C=N/NC(=O)CC(=O)NCCc2ccc(OC)c(OC)c2)c1	n	n	n	n	n
COc1ccccc1C(=O)N1CCN(c2ccccn2)CC1	n	n	n	n	n
CCCOc1ccc(C(=O)NNC(=S)NC(=O)c2cc(-c3ccccc3)nc3ccccc23)cc1	n	n	n	n	n
CC(C)CN(C(=O)c1ccc(=O)n(C)n1)c1nc2ccccc2s1	n	90	n	n	84
CCN(CC)c1ccc(NC(=O)CC2Oc3ccccc3NC2=O)c(C)c1 (stereo not drawn)	n	n	n	n	n
CCOC(=O)c1cnc2c(Cl)c(Cl)ccc2c1N1CCN(C)CC1	n	n	n	n	n
COC(=O)c1cc(NS(=O)(=O)c2ccc(N3CCOCC3)c(N)c2)cc(C(=O)OC)c1	n	x	x	x	x
O=C(NC1CCCC1)C1CCC(=O)N1CCc1ccccc1 (stereo not drawn)	n	n	n	n	54
Cc1nn(-c2ccccc2)c(Cl)c1C1C(C#N)=C(N)OC2=C1C(=O)CC(C)(C)C2 (stereo not drawn)	n	n	n	n	69
O=C(C1CC1)N1CCN=C1SCc1cccc(F)c1	n	90	n	n	n
O=C(c1ccccc1)N1CCN(c2ccc(Cl)cc2)CC1	n	98	n	n	68
COc1cccc(NC(=O)c2cccs2)c1	n	54.0	n	n	n
COc1ccc(NC(=O)CNS(=O)(=O)c2cccc3nonc23)c(OC)c1	n	72	n	n	74
CCOc1ccc(N/C=C\C(=O)c2ccc3c(c2)OCO3)cc1	41.9	x	x	x	x
Cc1ccc(S(=O)(=O)N2CCN(c3nc(C)c4c(c3C#N)CC(C)(C)OC4)CC2)cc1	n	77	n	n	83
Cc1ccc(-c2nc3sc4c(c3c(=O)n2N)CCCC4)cc1	n	n	n	n	58.3
COc1cccc(C(=O)OCCN(C)C(C)(C)C)c1	n	n	n	n	n
COc1cc(C(=O)NNC2=CC(=O)CC(C)(C)C2)cc(OC)c1OC	n	x	x	x	x
CCN(CC)S(=O)(=O)c1cc(C(=O)Nc2cccnc2)ccc1Cl	n	n	n	n	n
CC(C)Oc1ccc(C(=O)NCc2ccco2)cc1	n	70.2	n	n	n
Cc1cccc(S(=O)(=O)c2c(N)n(/N=C/c3ccccc3)c3nc4ccccc4nc23)c1	59.5	n	n	n	54.7
O=C(O)/C=C/C(=O)NNC(=O)c1cccc(Br)c1	n	x	x	x	x
Cc1cc(=O)[nH]c(SCC(=O)NCCc2ccccc2)n1	n	n	n	n	n
O=C(NCc1cccnc1)c1sc2cc(Cl)ccc2c1Cl	n	79	n	n	n
CC(C)(C)NC(=O)CSc1nc2ccc(NC(=O)CSc3nnnn3Cc3ccccc3)cc2s1	44	52	n	n	n
SMILES	Measles CPE	CYP2C19 inhib	CYP2C19 activ	CYP2C9 act	CYP2C9 inh
CC(C)NS(=O)(=O)c1ccc(Oc2ncc(C(F)(F)F)cc2Cl)cc1	n	n	n	n	n
O=C(O)CNC(=S)N(Cc1cccs1)C1CCCCC1	n	x	x	x	x
CCOc1cccc(C(=O)Nc2cccc(C(=O)NCC(C)C)c2)c1	n	x	x	x	x
Cn1c(=O)oc2cc(S(=O)(=O)Nc3ccc4c(c3)OCCO4)ccc21	n	n	n	n	n
Cc1nn(-c2ccccc2)c(C)c1C(=O)OCC(=O)c1c(N)n(CC(C)C)c(=O)n(C)c1=O	n	n	n	n	61
CCOC(=O)C1CCCN(C(=O)CN2CCN(Cc3ccc(Cl)cc3)C2=O)C1 (stereo not drawn)	n	n	n	n	n
CCN(CC(=O)N1CCN(c2ccccc2)CC1)S(=O)(=O)c1ccc(C)cc1	63.0	x	x	x	x
c1ccc2c(c1)CCCN2Cc1nnnn1C1CCCC1	n	96	n	n	59
CC(=O)Nc1cccc(Oc2ccc(-c3noc(C)n3)cc2)c1	n	76.5	n	n	57.0
Cc1nnc(NC(=O)CSc2ncnc3c2cnn3-c2ccccc2C)s1	n	n	n	n	n
CCOC(=O)N1CCN(CCC(=O)Nc2cc([N+](=O)[O-])ccc2OC)CC1	n	x	x	x	x
COc1ccc(S(=O)(=O)N(C(C)=O)c2ccc(OC(C)=O)c3ccccc23)cc1[N+](=O)[O-]	n	x	x	x	x

Bioassay records from PubChem BioAssay.
